In PubChem BioAssay one finds composite z-score, composite Z-score and z-score data, which are given here for five molecules.

One test concerns the target Albumin (Bos taurus) (UniProt P02769). The test is described as follows: bovine serum albumin binders on microarray, profiling panel, artefact control for SMM control protein annotation, biochemical, small-molecule microarray, Alexa647 label, 635/667 nm fluorescence (AID 1118).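 Note: score merges 667 nm emission intensity and signal-to-noise per printed compound spot.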 The conditions noted are these: BSA-A647 binding, fluorescence 635 nm, higher = more signal.
Test [1] in a line: small-molecule microarray binders of probe aXIP, primary screen, biochemical, NeuroSMM set, 635/667 nm fluorescence (AID 1119).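 Note: probe is the protein aXip251-270 applied at 1 µg/mL to compound-printed slides; binding of probe to printed compounds measured as 667 nm fluorescence plus signal to noise.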 The conditions noted are these: higher = more signal, called active from +8 up or from −8 down.
Test [2] is described as follows: small-molecule binders of probe aNOTCH3, primary screen, biochemical, small-molecule microarray, 635/667 nm fluorescence (AID 1120).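 Note: probe is a biotin-tagged antibody raised against NOTCH3 rather than NOTCH3 protein; score merges spot fluorescence near 667 nm with spot signal to noise.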 As to conditions: higher = more signal.
Test [3] can be described thus: small-molecule binders of probe aNOTCH2, primary screen, biochemical, small-molecule microarray, 635/667 nm fluorescence (AID 1121).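 Note: score merges feature fluorescence read at 667 nm with its signal to noise.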 The conditions noted are these: higher = more signal.
Test [4] concerns the target Carbonic anhydrase 2 (Homo sapiens) (UniProt P00918). Kind of test: CAII small-molecule binders, profiling panel, biochemical, small-molecule microarray, Alexa647-labelled CAII (AID 1122). As to conditions: CAII-A647 binding fluorescence, higher = more signal.
A short description of test [5]: COS7 lysate on small-molecule microarray, probe aHis, 635 nm (AID 1123).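 Note: z-score combines 667nm fluorescence intensity with signal-to-noise per printed compound spot.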 The conditions noted are these: COS7 cell lysate, fluorescence, higher = more signal.
Test [6] is described as follows: compound binding in COS7 lysate, probe aLAP1, primary screen, cell lysate, small-molecule microarray (AID 1124).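 Note: lysate comes from COS7 cells expressing LAP1 and is applied at 0.3 µg/mL; score merges spot fluorescence near 667 nm with signal-to-noise over triplicate slides.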 As to conditions: probe aLAP1, fluorescence, higher = more signal.
The test system of a further test is Sam68 (KHDRBS1). The test is described as follows: Sam68 small-molecule binders, primary screen, biochemical, small-molecule microarray, 635 nm fluorescence (AID 1125).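 Note: score merges 667 nm channel intensity with signal to noise over triplicate slides.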 The conditions noted are these: small-molecule microarray binding, higher = more signal.
Test [7] concerns Chordin-like protein 2 (CHRDL2). Kind of test: CHRDL2 small-molecule binders, primary screen, biochemical, small-molecule microarray, 635 nm fluorescence (AID 1126).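 Note: printed compound slides probed with Chrdl2 protein at 4 µg/mL for 1 h at 4 C; score merges 667 nm emission intensity with signal to noise over three replicate slides.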 The conditions noted are these: small-molecule microarray binding, fluorescence 635 nm; higher = more signal.
Test [8] concerns the target Concanavalin-A (Canavalia ensiformis) (UniProt P02866). Kind of test: ConA small-molecule binders, primary screen, artefact control for SMM control protein annotation, biochemical, small-molecule microarray, Alexa647 label, 635 nm (AID 1127).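 Note: z combines 667 nm emission intensity with signal-to-noise across three replicate slides.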 As to conditions: ConA-A647 binding fluorescence, higher = more signal.
Test [9] in a line: anti-His antibody binders, primary screen, artefact control for SMM control protein annotation, biochemical, small-molecule microarray, 635 nm fluorescence (AID 1128).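 Note: score merges feature fluorescence with signal-to-noise for each printed compound spot.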 As to conditions: anti-His Alexa647 antibody binding, higher = more signal.
Test [10] deals with Human papillomavirus type 1a E7 protein (residues 1-88). The test is described as follows: HPV1a E7 small-molecule binders, primary screen, biochemical, small-molecule microarray, residues 1-88, 635 nm (AID 1129). The conditions noted are these: small-molecule microarray binding, fluorescence 635 nm; higher = more signal.
For test [11], the target named is Focal adhesion kinase 1 (Homo sapiens) (UniProt Q05397). Kind of test: small-molecule microarray binders of FAK, primary screen, biochemical, 635/667 nm fluorescence, BSA, DTT (AID 1130).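 Note: composite of spot emission at 667 nm and signal to noise over triplicate slides.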 The conditions noted are these: PTK2 binding, 635 nm fluorescence, higher = more signal.
Test [12] relates to Fibrinogen (Alexa647-labelled). The test is described as follows: fibrinogen binders on compound microarrays, profiling panel, artefact control for SMM control-protein annotation, biochemical, small-molecule microarray, 635/667 nm fluorescence (AID 1131).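 Note: z-score merges 667 nm fluorescence with per-spot signal-to-noise over triplicate slides.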 The conditions noted are these: fibrinogen-A647 binding fluorescence, higher = more signal.
Test [13] deals with Follistatin (Homo sapiens) (UniProt P19883). Kind of test: follistatin binders on small-molecule microarrays, primary screen, biochemical, small-molecule microarray, 635/667 nm fluorescence (AID 1132). The conditions noted are these: FST binding, 635 nm fluorescence, higher = more signal.
Test [14] addresses Fibroblast growth factor 2 (Homo sapiens) (UniProt P09038). Kind of test: FGF2 binders on small-molecule microarrays, primary screen, biochemical, small-molecule microarray, 635/667 nm fluorescence (AID 1133). The conditions noted are these: small-molecule microarray binding, FGF2, fluorescence 635/667; higher = more signal.
The nature of test [15]: mitochondrial membrane potential change in A549 cells, profiling panel, cell-based, JC-1 fluorescence, basal, 24 h, 100 nL (AID 1138).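 Note: A549 lung adenocarcinoma cells under basal conditions with no added stimulus; test concentration not given here.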 As to conditions: higher = more signal.
Another test concerns Lefty1. Kind of test: Lefty1 binders on small-molecule microarrays, primary screen, biochemical, small-molecule microarray, 635/667 nm fluorescence (AID 1139). As to conditions: small-molecule microarray binding, fluorescence 635/667; higher = more signal.
For test [16], the system named is wheat germ agglutinin (Triticum aestivum), Alexa647-labelled. Kind of test: wheat germ agglutinin binders on compound microarrays, profiling panel, artefact control for SMM control-protein annotation, biochemical, small-molecule microarray, 635/667 nm fluorescence (AID 1140).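 Note: score merges 667 nm feature emission with signal to noise over triplicate slides.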 The conditions noted are these: WGA-A647 binding, 635 nm fluorescence, higher = more signal.

Test [17] addresses Luciferin 4-monooxygenase (Photinus pyralis) (UniProt P08659). Kind of test: firefly luciferase enzyme inhibitors, primary screen, biochemical, luminescence, purified enzyme, 2006 set (AID 1141).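 Note: cell-free assay with purified firefly luciferase at 100 ng per well in PBS; test concentration not given here.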 As to conditions: SteadyGlo luminescence, 30 min, higher = more signal, called active from +8 up or from −8 down.

The source made the active and inactive calls.

Sequence of Albumin (Bos taurus) (P02769 whole entry, looked up): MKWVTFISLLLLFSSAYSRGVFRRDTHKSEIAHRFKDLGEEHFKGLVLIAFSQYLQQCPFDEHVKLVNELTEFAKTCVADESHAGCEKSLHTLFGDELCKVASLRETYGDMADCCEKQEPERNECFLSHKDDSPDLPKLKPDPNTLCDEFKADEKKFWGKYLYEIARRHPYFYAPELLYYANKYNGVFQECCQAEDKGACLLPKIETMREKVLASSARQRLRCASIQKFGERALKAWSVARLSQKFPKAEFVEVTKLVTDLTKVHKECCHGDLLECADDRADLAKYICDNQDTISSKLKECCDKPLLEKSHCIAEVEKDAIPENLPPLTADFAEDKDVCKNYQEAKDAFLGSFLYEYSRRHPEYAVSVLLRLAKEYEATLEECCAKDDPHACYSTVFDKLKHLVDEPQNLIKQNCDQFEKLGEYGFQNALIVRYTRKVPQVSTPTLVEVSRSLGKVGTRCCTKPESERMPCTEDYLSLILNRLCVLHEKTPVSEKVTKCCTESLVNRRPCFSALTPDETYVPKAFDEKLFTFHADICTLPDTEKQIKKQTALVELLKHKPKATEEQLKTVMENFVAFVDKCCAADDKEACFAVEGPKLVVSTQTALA
Sequence of Follistatin (Homo sapiens) (P19883 whole entry, looked up): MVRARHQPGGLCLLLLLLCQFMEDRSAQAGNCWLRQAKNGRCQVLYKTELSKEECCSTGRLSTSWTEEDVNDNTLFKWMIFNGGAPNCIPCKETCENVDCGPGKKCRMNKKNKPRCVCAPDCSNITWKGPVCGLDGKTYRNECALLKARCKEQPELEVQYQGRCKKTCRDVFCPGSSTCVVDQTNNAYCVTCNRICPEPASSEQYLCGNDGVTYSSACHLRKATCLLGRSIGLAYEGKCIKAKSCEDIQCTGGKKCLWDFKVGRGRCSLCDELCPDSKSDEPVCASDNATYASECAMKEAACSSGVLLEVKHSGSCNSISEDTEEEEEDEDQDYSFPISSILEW
Sequence of Luciferin 4-monooxygenase (Photinus pyralis) (P08659 whole entry, looked up): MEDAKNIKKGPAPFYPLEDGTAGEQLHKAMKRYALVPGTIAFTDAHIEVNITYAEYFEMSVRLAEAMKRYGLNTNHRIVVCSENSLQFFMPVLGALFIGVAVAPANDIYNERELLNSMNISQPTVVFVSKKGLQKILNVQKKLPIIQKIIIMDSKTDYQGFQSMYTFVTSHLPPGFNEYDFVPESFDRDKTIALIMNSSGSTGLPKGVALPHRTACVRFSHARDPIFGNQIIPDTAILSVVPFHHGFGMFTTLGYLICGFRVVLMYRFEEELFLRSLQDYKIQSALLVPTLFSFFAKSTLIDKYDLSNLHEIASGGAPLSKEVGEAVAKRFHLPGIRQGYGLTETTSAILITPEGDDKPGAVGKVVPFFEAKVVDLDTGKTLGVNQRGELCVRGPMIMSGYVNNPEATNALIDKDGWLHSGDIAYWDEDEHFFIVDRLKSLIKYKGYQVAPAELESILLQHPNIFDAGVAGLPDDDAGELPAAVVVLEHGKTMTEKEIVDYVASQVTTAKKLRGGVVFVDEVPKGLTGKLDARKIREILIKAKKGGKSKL
Sequence of Focal adhesion kinase 1 (Homo sapiens) (Q05397 whole entry, looked up): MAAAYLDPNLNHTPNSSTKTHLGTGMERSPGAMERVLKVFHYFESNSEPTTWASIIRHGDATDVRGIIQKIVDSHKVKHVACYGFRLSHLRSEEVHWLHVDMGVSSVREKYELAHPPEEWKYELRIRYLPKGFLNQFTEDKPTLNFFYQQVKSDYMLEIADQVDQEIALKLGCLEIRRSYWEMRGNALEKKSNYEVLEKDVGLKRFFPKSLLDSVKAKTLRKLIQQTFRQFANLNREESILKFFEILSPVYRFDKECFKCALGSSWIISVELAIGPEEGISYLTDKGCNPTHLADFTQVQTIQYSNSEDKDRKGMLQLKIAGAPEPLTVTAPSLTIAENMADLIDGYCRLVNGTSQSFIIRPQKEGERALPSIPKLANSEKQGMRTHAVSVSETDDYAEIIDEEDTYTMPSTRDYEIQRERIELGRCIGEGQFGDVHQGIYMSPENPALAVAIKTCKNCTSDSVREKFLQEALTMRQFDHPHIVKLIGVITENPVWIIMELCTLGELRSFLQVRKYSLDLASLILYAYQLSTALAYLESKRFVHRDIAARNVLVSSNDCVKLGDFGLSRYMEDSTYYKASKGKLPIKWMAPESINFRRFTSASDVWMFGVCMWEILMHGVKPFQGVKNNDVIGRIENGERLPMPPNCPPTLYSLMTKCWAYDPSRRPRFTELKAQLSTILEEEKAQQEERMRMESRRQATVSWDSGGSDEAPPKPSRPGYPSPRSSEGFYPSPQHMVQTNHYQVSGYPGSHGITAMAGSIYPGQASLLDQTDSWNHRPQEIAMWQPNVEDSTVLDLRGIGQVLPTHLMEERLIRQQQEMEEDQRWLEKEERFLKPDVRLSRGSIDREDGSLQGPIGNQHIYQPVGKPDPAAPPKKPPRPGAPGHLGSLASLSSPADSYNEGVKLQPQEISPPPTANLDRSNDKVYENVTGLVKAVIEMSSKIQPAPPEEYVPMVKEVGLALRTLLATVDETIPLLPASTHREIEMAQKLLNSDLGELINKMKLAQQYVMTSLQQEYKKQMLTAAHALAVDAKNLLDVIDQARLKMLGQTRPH
Sequence of Concanavalin-A (Canavalia ensiformis) (P02866 whole entry, looked up): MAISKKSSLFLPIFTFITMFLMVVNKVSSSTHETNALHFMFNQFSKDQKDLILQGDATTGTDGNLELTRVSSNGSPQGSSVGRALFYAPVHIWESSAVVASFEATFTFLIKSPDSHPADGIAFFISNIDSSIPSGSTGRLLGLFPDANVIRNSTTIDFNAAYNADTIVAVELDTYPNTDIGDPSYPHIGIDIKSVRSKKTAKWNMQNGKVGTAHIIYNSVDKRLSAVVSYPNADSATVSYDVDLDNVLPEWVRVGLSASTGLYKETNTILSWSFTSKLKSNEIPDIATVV
Sequence of Fibroblast growth factor 2 (Homo sapiens) (P09038 whole entry, looked up): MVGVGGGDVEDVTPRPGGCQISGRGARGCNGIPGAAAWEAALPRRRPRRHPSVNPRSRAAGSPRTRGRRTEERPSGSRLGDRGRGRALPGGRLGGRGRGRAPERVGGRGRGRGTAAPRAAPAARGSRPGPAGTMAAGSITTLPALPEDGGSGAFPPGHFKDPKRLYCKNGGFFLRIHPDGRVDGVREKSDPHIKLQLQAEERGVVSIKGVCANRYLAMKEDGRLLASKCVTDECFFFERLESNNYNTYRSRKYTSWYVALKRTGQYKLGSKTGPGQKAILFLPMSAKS

Take `CCCC[C@H]1OB(O)C[C@H]2C1=C(COC)C[C@H]1C(=O)N(Cc3ccccc3)C(=O)[C@H]12`: the composite z-score with Albumin (Bos taurus) is 0.11; in test [2], 0.0727; in [3], -0.182; in [4], 0.606; in [5], 0.0082; in test [6], 0.102. Further, the composite z-score is 0.252 in the test on Sam68 (KHDRBS1); -0.0765 in test [7]; 0.106 in [8]; -0.438 in [9]; 0.422 in test [10]; 0.112 in test [11]. The composite z-score in [12] came to 0.575; in [13], 0.935; in test [14] it was 1.18; with Lefty1, 0.499; in test [16] it was 0.552. In [1], the composite Z-score was -0.328 (inactive). In addition, the z-score in test [15] is 1.03; in test [17], -1.22 (inactive).
Consider `C[C@@H]1NC(=O)CC=C[C@@H](C)[C@@H]2C=C[C@H](O)[C@@H](COC(=O)[C@H](C)NC(=O)CC=C[C@@H](C)[C@@H]3C=C[C@H](O)[C@@H](COC1=O)O3)O2`, for which the composite z-score was -0.942 with Albumin (Bos taurus); -0.0328 in test [2]; -0.179 in test [3]; -0.0551 in [4]; -0.384 in [5]; -0.0401 in test [6]. Moreover, the composite z-score in the test on Sam68 (KHDRBS1) is -0.116; in test [7] it was 0.786; in test [8] it was -1.2; in [9] it was -0.689; in [10] it was -0.453; in test [11], 0.365. In addition, the composite z-score was -0.917 in test [12]; 1.29 in [13]; 0.859 in test [14]; 1.41 in the test with Lefty1; -0.833 in test [16]. The composite Z-score in [1] was -0.0764 (inactive). For the same molecule, the z-score in test [15] is -0.0173; in test [17], -0.595 (inactive).
Regarding `Cc1ccc(S[C@]2(C(=O)O)CC(=O)N(Cc3ccccc3)[C@@H]2c2ccc(CO)cc2)cc1`, the composite z-score in the test with Albumin (Bos taurus) is -0.0554; in [2], -0.0328; in test [3] it was -0.154; in [4] it was 0.724; in [5], 1.02; in test [6] it was 0.623. The composite z-score with Sam68 (KHDRBS1) was 0.401; in test [7] it was -0.852; in test [8] it was -0.467; in test [9], -0.846; in test [10], 0.0745; in test [11] it was -0.412. Also, the composite z-score is 0.0619 in [12]; -0.256 in test [13]; 0.0167 in test [14]; -0.532 in the test on Lefty1; 0.0681 in [16]. Further, the composite Z-score in test [1] was 1.28 (inactive). Further, the z-score in test [15] was 1.31; in test [17] it was -1.32 (inactive).
As for `O=C(N1CCCCC1)[C@@]1(CCS(=O)(=O)c2ccccc2)N=C(c2ccc(OCCCO)cc2)O[C@H]1c1ccccc1`, the composite z-score is -0.0092 with Albumin (Bos taurus); 0.0876 in [2]; -0.0872 in test [3]; 0.663 in test [4]; 3.28 in test [5]; 0.343 in test [6]. Besides, the composite z-score in the test with Sam68 (KHDRBS1) is 1.29; in test [7] it was -0.58; in [8] it was 0.639; in test [9], 1.9; in [10], 1.26; in test [11], 0.556. Moreover, the composite z-score was 0.328 in test [12]; 1.25 in test [13]; -0.0973 in test [14]; -0.0953 in the test with Lefty1; 0.0324 in test [16]. Moreover, the composite Z-score in test [1] is -0.595 (inactive). In addition, the z-score in test [15] is 0.216; in [17], -1.32 (inactive).
With `CN(C)C(=O)[C@@]1(Cc2ccccc2N=[N+]=[N-])N=C(c2ccc(OCCCO)cc2)O[C@H]1c1ccccc1CN=[N+]=[N-]`, the composite z-score in the test with Albumin (Bos taurus) was 0.972; in test [2], 0.293; in test [3], 0.215; in [4] it was 0.622; in test [5] it was 3.13; in [6], 1.12. Besides, the composite z-score was 1.29 with Sam68 (KHDRBS1); -0.393 in [7]; 1.2 in test [8]; 2.23 in test [9]; 1.23 in test [10]; 1.02 in test [11]. Moreover, the composite z-score in test [12] turned out to be 0.831; in test [13], 1.21; in test [14] it was 0.512; in the test with Lefty1, 0.633; in [16] it was 1.45. Further, the composite Z-score in [1] was 0.478 (inactive). Also, the z-score was 2.31 in [15] and -1.92 (inactive) in [17].
